Only some compounds are listed: those with a hit (about 2.4% of all), similar ones and a draw of the others.
AmpC inh det: Promiscuous and Specific Inhibitors of AmpC Beta-Lactamase (assay with detergent); P00811; purified AmpC, nitrocefin hydrolysis with detergent; Potency, µM (highest dose often 28.7 µM), inactives show at the highest dose activity change, negative = inhibition; 71,000 tested, 0.09% active; AID 584, 2007; active = well fitted curve in the direction sought with a large enough effect; inconclusive = small, poorly fitted or top-dose-only effect; also: % is scaled to controls: 0 for no effect and ±100 for the full control effect
Target sequence (P00811 whole entry, looked up): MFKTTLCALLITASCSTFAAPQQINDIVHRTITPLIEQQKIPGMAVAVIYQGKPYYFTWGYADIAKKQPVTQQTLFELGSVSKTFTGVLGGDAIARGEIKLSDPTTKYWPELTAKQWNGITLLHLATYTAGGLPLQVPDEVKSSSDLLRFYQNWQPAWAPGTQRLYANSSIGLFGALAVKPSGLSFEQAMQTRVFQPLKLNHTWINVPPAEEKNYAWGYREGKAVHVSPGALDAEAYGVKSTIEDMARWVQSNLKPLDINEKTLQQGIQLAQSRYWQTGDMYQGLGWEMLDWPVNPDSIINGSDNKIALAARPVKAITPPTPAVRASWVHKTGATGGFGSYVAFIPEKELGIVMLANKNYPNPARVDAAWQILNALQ
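E. coli AmpC (5.3 nM) in 20 mM phosphate pH 7.0 with 0.01% Triton X-100, preincubated 15 min RT with compound; nitrocefin (2 uL of 800 uM stock) hydrolysis followed by 480 nm absorbance every 20 s over 4 min.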
AmpC inh no det: Promiscuous and Specific Inhibitors of AmpC Beta-Lactamase (assay without detergent). P00811. AmpC nitrocefin hydrolysis, absorbance 480 nm, no detergent. Potency, µM (series often up to 28.7 µM), for the others: top-dose activity change, negative = inhibition. 71,000 tested, 1.8% active. AID 585, 2007; also: % of control where 0% means no effect
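Enzyme, pH 7.0 phosphate. Compound titrations were pre-incubated with AmpC for 15 min at room temperature before nitrocefin (stock 800 uM) addition; product formation was recorded at 480 nm every 20 s for 4 min.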
Anthrax LT inh: qHTS Assay for Anthrax Lethal Toxin Internalization; Potency, µM (highest dose often 40 µM), for the others: top-dose activity change, negative = inhibition, actives largely listed as inhibitors; AID 912, 2007; 70,000 tested, 0.67% active; Cells, anthrax lethal toxin internalization, FRET ratio (460/530); also: % is scaled to controls: 0 for no effect and ±100 for the full control effect; nearly all actives have a fitted effect of over 50% in size
Prx2 Sm inh: Schistosoma Mansoni Peroxiredoxins (Prx2); 65,000 tested, 0.07% active; S. mansoni Prx2 activity coupled to TGR/GSH (TGR is thioredoxin glutathione reductase), NADPH fluorescence loss, qHTS; Schistosoma mansoni peroxiredoxin 2 (Prx2); Potency, µM; AID 448, 2006
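Prx2 activity was followed as the loss of NADPH fluorescence (ex 365/em 450 nm), read every 30 sec for 8 min after H2O2 start. The enzyme mix (50 nM Prx2, 25 nM TGR, GSH, NADPH; pH 7.4 phosphate buffer) was incubated with compound for 15 min at room temperature first.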
Numbers without * were called inactive; ? = inconclusive; / = no result shown; [ ] = remark or other dose. Unless noted, calls follow the shape of the full dose curve. Potency is read from the fitted curve at half-maximal effect.

SMILES	AmpC inh det	AmpC inh no det	Anthrax LT inh	Prx2 Sm inh
CC(=O)c1cccc(NC2c3ccccc3C(=O)N2Cc2ccc3c(c2)OCO3)c1 (stereo unspecified)	13%	4µM*[single pt active]	-18%	>57
N#CC(=C(/N)Sc1ccccc1N)/C(C#N)=C(/N)Sc1ccccc1N	-5%	?	?	>57
Cc1cccc(N2CCN(C(=O)c3cc4c(C)nc5ccccc5c4o3)CC2)c1C	4%	113%	10µM*	>57
CCC(C)N1CC23C=CC(O2)C(C(=O)OC)C3C1=O (stereo unspecified)	13%	4µM*[single pt active]	10%	>57
COc1cccc(-c2ccc3ncnc(N4CCOCC4)c3c2)c1	10µM*	?	-30%	>57
Cc1ccsc1-c1nc(CSCC(=O)N2CCN(c3ccccc3)CC2)c(C)o1	10%	127%	16µM*	>57
CC(C)n1cc2c3c(cccc31)[C@@H]1C[C@H](C(=O)O[C@@H](C)[C@H](C)O)CN(C)[C@H]1C2	-2%	109%	?	>57
COc1ccc(-c2cnn(-c3ccccc3)c2N)cc1OC	0%	-5%	-5%	/
COc1cc(NC(=O)c2ccc(Cl)cc2)c(OC)cc1NC(=O)CN1CCOCC1	1%	123%	13µM*	>57
CC(=O)Nc1cccc(NC(=O)CSc2ncc(-c3ccc(Cl)cc3)n2Cc2ccco2)c1	-5%	64%	13µM*	>57
Cc1csc(Sc2nc3c(c(=O)[nH]c(=O)n3C)n2CCCc2ccccc2)n1	-5%	16µM*[single pt active]	-13%	>57
Cc1cc(C(=O)CSc2nnc(-c3ccco3)o2)c(C)n1Cc1ccco1	-3%	28%	-6%	>57
COc1ccc(-n2cnc3c(sc4nccc(N(C)C)c43)c2=O)cc1	-6%	-3%	/	>57
CN(C)S(=O)(=O)c1ccc(Oc2ccccc2)cc1	0%	3%	/	>57
Oc1c(CN2CCc3ccccc3C2)cc(Cl)c2cccnc12	15%	2.5µM*[single pt active]	?	>57
O=C(c1ccc(CS(=O)(=O)c2ccc(Br)cc2)o1)N1CCCCCC1	7%	3.2µM*[single pt active]	?	>57
C=C1CC[C@H]2C(C)(C)[C@H](O)CC[C@]2(C)[C@@H]1COc1ccc2ccc(=O)oc2c1	-3%	56%	?	>57
NCCNc1ncnc2ccc(Cl)cc12	-2%[5.75 µM]	-9%[5.75 µM]	-5%[8 µM]	>57
O=C(O)CCCC[C@@H]1SC[C@H]2NC(=O)N[C@H]12	-1%	11%	?	>57
CCOC(=O)c1ccc(NC(=O)c2ccc(C)c(S(=O)(=O)N3CCOCC3)c2)cc1	-1%	80%	13µM*	?
CCOc1ccc(Cn2nnc(C(=O)Nc3cc(OC)cc(OC)c3)c2N)cc1	11%	3.2µM*	19%	>57
CCOC(=O)N1CCN(c2c(NCCN3CCCCC3CC)c(=O)c2=O)CC1 (stereo unspecified)	13%	4µM*[single pt active]	-9%	>57
O=C1O/C(=C\Br)CC[C@@H]1c1cccc2ccccc12	0%	3%	-1%	>26
O=C(O)[C@H]([C@H]1NCCS1)N1Cc2ccccc2C1	-4%[5.75 µM]	7%[5.75 µM]	-5%[8 µM]	/
CCCN1CCC[C@H](c2cccc(C#N)c2)C1	-4%	-10%	-6%	>57
SMILES	AmpC inh det	AmpC inh no det	Anthrax LT inh	Prx2 Sm inh
COc1ccc(C)cc1NC(=O)c1cc2c(CO)cnc(C)c2oc1=N	13%	3.2µM*[single pt active]	?	>57
C[C@H](OP(=O)(O)O)[C@H](N)C(=O)O	-3%[5.75 µM]	-9%[5.75 µM]	-8%[8 µM]	>57
Cc1c(-c2ccc(O)cc2)nn(-c2ccc(O)cc2)c1-c1ccc(OCCN2CCCCC2)cc1	-3%	-19%	16µM*	>57
COc1ccc(CCNc2ncnc3c2oc2ccccc23)cc1OC	-3%	59%	?	>57
COc1ccccc1CNc1ncnc2ccc(-c3cccc(NS(C)(=O)=O)c3)cc12	7%	-2%	?	>57
O=C(NC1CCN(Cc2ccccc2)CC1)C1COc2ccccc2O1 (stereo unspecified)	-3%	-2%	-4%	>57
CCOC(=O)C1=C(C)N=c2s/c(=C/c3ccco3)c(=O)n2C1c1cccc(OC)c1 (stereo unspecified)	6%	7.9µM*	?	>57
COc1ccc(N2CSC3=C(C#N)C(c4cc(OC)c(OC)cc4OC)CC(=O)N3C2)c(OC)c1 (stereo unspecified)	12%	96%	-13%	>57
CC(C)C[C@H](N)c1nnc(S(=O)(=O)Cc2ccc(F)cc2)o1	2.5µM*	2.5µM*	?	>57
O=C1c2ccccc2C(Nc2ccc(Cl)cn2)N1c1cccnc1 (stereo unspecified)	12%	4µM*[single pt active]	-12%	>57
Cc1ccc(Cl)cc1N1CCN(C(=O)c2cc3c(=O)n(C)c4ccccc4c3n2C)CC1	13%	4µM*[single pt active]	-12%	>57
Cc1ccc(S(=O)(=O)C2(C(=O)Nc3cccnc3)CC2)cc1	14%	4µM*[single pt active]	-9%	>57
COc1cccc(OCc2nc3ccccc3[nH]2)c1	12%	4µM*[single pt active]	-22%	>57
C[C@H](O)[C@H](O)[C@@H](O)c1cnc2nc(N)[nH]c(=O)c2n1	1%	1%	?	>57
CN(C)CCn1nnnc1SCC1=C(C(=O)O)N2C(=O)[C@@H](NC(=O)Cc3csc(N)n3)[C@@H]2SC1	-4%[12.8 µM]	0%[12.8 µM]	-13%[3.58 µM]	>57
Oc1ccc(Cl)cc1C=Nc1cnc2ccccc2c1	0%[5.75 µM]	1%[5.75 µM]	-3%[8 µM]	>57
COc1ccccc1-c1nnc(SCC(=O)Nc2c(Cl)cccc2Cl)o1	-3%	-14%	20%	>57
CN(C)c1ccc(N)cc1	10%	39%	?	/
Cn1c(=O)c(-c2ccc(Cl)cc2)nc2cnc(N3CCOCC3)nc21	0%	-10%	-6%	>57
O=C(NCc1ccc(Cl)cc1)c1cc(-c2cccs2)on1	19%	7.9µM*	3%	>57
COc1cccc(-c2nn(C)c3sc(C(=O)NCc4ccco4)cc23)c1	-7%	49%	-12%	>57
COc1cc(C2SCCCCCCCCCCSC(c3ccc(O)c(OC)c3)SCCCCCCCCCCS2)ccc1O (stereo unspecified)	-2%[5.75 µM]	3%[5.75 µM]	-16%[8 µM]	>57
CN1CCc2c(sc3c2C(=O)NC(c2cccc(OC(=O)c4cccs4)c2)N3)C1 (stereo unspecified)	12%	3.2µM*[single pt active]	?	>57
Cc1c(NC(=O)NCCN2C(=O)C3C4C=CC(C4)C3C2=O)c(=O)n(-c2ccccc2)n1C (stereo unspecified)	16%	4µM*[single pt active]	3%	>57
NC(CSS(=O)(=O)O)=N[C@@H]1C[C@H]2CC[C@@H]1C2	0%[5.75 µM]	3%[5.75 µM]	?	>57
SMILES	AmpC inh det	AmpC inh no det	Anthrax LT inh	Prx2 Sm inh
Cc1cc(NC(=O)c2cc(-c3ccccn3)nc3ccccc23)no1	-5%	18%	?	>57
COc1ccc(-c2nc3cnc(Oc4cccc(Cl)c4)nc3n(CCC#N)c2=O)cc1	1%	13%	?	>57
O=C(N/N=C1/C[C@@H](O)[C@@H](O)[C@@H]2[C@H]3C(=O)N(c4ccc(F)cc4F)C(=O)[C@@H]3CC[C@@H]12)OCc1ccccc1	/	/	-9%[8 µM]	/
Cc1ccc(S(=O)(=O)Oc2ccc(N=Nc3ccc(-c4ccc(N=Nc5c(O)ccc6cc(S(=O)(=O)O)cc(S(=O)(=O)O)c56)c(C)c4)cc3C)cc2)cc1	-6%	0.32µM*	16µM*	/
Nc1nc(N)c2nc(CNc3ccc(C(=O)N[C@H](CCC(=O)O)C(=O)O)cc3)cnc2n1	-2%	6%	?	>57
Cc1oc(-c2cccc(Cl)c2)nc1CN1CCC(C(=O)NCc2ccco2)CC1	-2%	77%	?	>57
NC(=S)NCCC[C@@H](N)C(=O)O	-3%	-5%	6%	>57
